Data: PubChem BioAssay (Tox21)
Inconclusive results are not listed. Activity calls are given as the source filed them. Calls follow the shape of the dose curve; as a rule, active = well fitted cell-killing curve with a large enough effect in the repeat runs; inconclusive = weak or mixed curves; inactive = flat fitted curve, though single readings scatter.

assay: qHTS RealTime-Glo MT Cell Viability Assay in HepG2 cells - 24 hour (AID 1224867); settings: RealTime-Glo luminescence; series mostly up to 76.8 µM; activity change, negative = cytotoxicity: at the top concentration; also: nearly all actives have a fitted effect of over 50% in size
Excerpt: U.S. Tox21 Program National Center for Advancing Translational Sciences [NCATS] NIH Chemical Genomics Center [NCGC] U.S. Environmental Protection Agency [EPA] National Institutes of Environmental Health Sciences [NIEHS] National Toxicology Program [NTP] U.S. Food and Drug Administration [FDA] Tox21 Assay Overview: Measure of cell viability is critical in the cell-base assay. Analysis of cell viability is necessary for the characterization of cell responses to cytotoxic drugs and environmental stress. A RealTime-Glo MT Cell Viability Assay to monitor cell viability in real time of continues cell culture during 40 hours of compound treatment was used to screen Tox21 10K library compounds in HepG2 cells. The RealTime-Glo MT Cell Viability Assay is a nonlytic, homogeneous, bioluminescent method to measure cell viability in real time using a simple, plate-based method. The assay involves adding NanoLuc luciferase and a cell-permeant prosubstrate to cells in culture. Viable cells reduce the proprietary prosubstrate to generate a substrate for NanoLuc luciferase. This substrate diffuses from cells into the surrounding culture medium, where it is rapidly used by the NanoLuc Enzyme to produce a luminescent signal. The signal correlates with the number of viable cells, making the assay well suited for cytotoxicity studies.
Tox21 Assay Protocol Summary: The mixture of HepG2 cell suspension and reagents were dispensed at 600cells/6 ul/well in 1536-well tissue culture treated black solid bottom plates using a Multidrop dispenser. After the assay plates were incubated at a 37 C/5% CO2 incubator for 5 hours, 23 nL of compounds dissolved in DMSO, positive and negative controls was transferred to the assay plate by a pintool work station. The plates were incubated at 37 C for 40 hours. The luminescence intensity were measured at 0h, 8h, 16h, 24h, 32h and 40h time points using ViewLux plate reader during compound treatment.
% is scaled to controls: 0 for no effect and ±100 for the full control effect.

| SMILES | activity change, negative = cytotoxicity |
| --- | --- |
| CO[C@@H]1[C@@H](O[C@@H]2O[C@H](C)[C@@H](O[C@H]3C[C@@](C)(O)[C@@H](O)[C@H](C)O3)[C@H](N(C)C)[C@H]2O)[C@@H](CC=O)C[C@@H](C)[C@@H](O[C@@H]2CC[C@H](N(C)C)[C@@H](C)O2)/C=C/C=C/C[C@@H](C)OC(=O)C[C@H]1OC(C)=O | -6.31% [at 35.3 µM] (inactive) |
| O=C(O)c1c2ccccc2cc2ccccc12 | -2.08% (inactive) |
| Nc1ccc(C(=O)Oc2ccccc2)c(O)c1 | -4.06% [at 35.3 µM] (inactive) |
| O=[N+]([O-])c1ccc(Cl)cc1Cl | 2.41% (inactive) |
| Nc1nc(Cl)nc2c1ncn2[C@H]1C[C@H](O)[C@@H](CO)O1 | 3.85% (inactive) |
| CC(C)C/C=C(\C=O)c1ccccc1 | -2.79% (inactive) |
| CCC1=C(C)CN(C(=O)NCCc2ccc(S(=O)(=O)NC(=O)NC3CCC(C)CC3)cc2)C1=O (stereo not given) | -0.769% [at 35.3 µM] (inactive) |
| c1ccc(CCNc2nc(-c3ccccc3)cs2)cc1 | -19.2% [at 35.3 µM] (inactive) |
| N#C[C@@H]1CC(F)(F)CN1C(=O)CNC1CC2CCC(C1)N2c1ncccn1 (stereo not given in full) | 0.0107% (inactive) |
| Cc1c(-c2cccnc2)c2ccccc2n1CCCCC(=O)O | 2.43% (inactive) |
| O=C1CCCN1CCO | -1.83% (inactive) |
| O=C(O)c1ccc2c(c1)nc(C(=O)NC1CCN(C3CC3)CC1)n2Cc1cc(-c2ccc(Cl)s2)on1 | -0.892% [at 15.8 µM] (inactive) |
| CCCCCCCCNC | 0.999% (inactive) |
| CCOc1cc(OCC)c(C(C)=O)cc1OCC | 1.8% (inactive) |
| CCOc1ccccc1O | -5.66% (inactive) |
| CCCCCCCCS | -0.138% (inactive) |
| CC1(C)CC(O)CC(C)(C)N1[O] | 0.191% (inactive) |
| Nc1ccccc1Nc1ccccc1 | -0.168% (inactive) |
| CC(C)NC(=O)c1ccccc1N | -0.229% (inactive) |
| SCCOCCOCCS | 0.706% (inactive) |

| SMILES | activity change, negative = cytotoxicity |
| --- | --- |
| C(/C=C/C=C/Nc1ccccc1)=Nc1ccccc1 | -2.31% (inactive) |
| O=C(O)c1ccc(O)c(O)c1 | -2.36% (inactive) |
| c1ccc(CN(Cc2ccccc2)Cc2ccccc2)cc1 | -17% (inactive) |
| CC(C(=O)O)c1ccc(/C=C2\CCCCC2=O)cc1 (stereo not given) | 6.25% [at 35.3 µM] (inactive) |
| CCCCOC(=O)CC#N | -2% (inactive) |
| O=C(c1ccco1)N1CCNCC1 | 0.709% [at 35.3 µM] (inactive) |
| CC(CN=Cc1ccccc1O)N=Cc1ccccc1O (stereo not given) | 0.149% (inactive) |
| CC(C)=CCCC(C)C=O (stereo not given) | -2.97% (inactive) |
| C[C@]12CCC(=O)C=C1[C@@H]1C[C@@H]1[C@H]1[C@@H]3[C@@H]4C[C@@H]4[C@@]4(CCC(=O)O4)[C@@]3(C)CC[C@@H]12 | -17.7% [at 35.3 µM] (inactive) |
| C[C@@H](O)[C@H]1C(=O)N2C(C(=O)O)=C(S[C@@H]3CN[C@H](CNS(N)(=O)=O)C3)[C@H](C)[C@H]12 | -9.14% [at 35.3 µM] (inactive) |
| O=C(O)CCc1nc2ccccc2[nH]1 | 0.082% [at 35.3 µM] (inactive) |
| CCCC1CCCC(=O)O1 (stereo not given) | 0.203% (inactive) |
| Cc1cc(C)n(CO)n1 | 0.41% (inactive) |
| Cc1ccc(NC(=O)c2ccc(CN3CCN(C)CC3)cc2)cc1Nc1nccc(-c2cccnc2)n1 | -14.9% [at 35.3 µM] (inactive) |
| Nc1ccc(-c2ccc(F)cc2)cc1 | -1.19% (inactive) |
| Oc1ccc(CCNCCCCCCNCCc2ccccc2)cc1O | -26.2% [at 35.3 µM] (inactive) |
| CCCCCCCCCCCCCCCCN | 4.06% [at 35.3 µM] (inactive) |
| CCCCCCC/C=C/C=O | 0.394% (inactive) |
| CC(C)Oc1ccccc1O | 0.205% (inactive) |
| C/C=C1\[C@H]2C=C(C)C[C@]1(N)c1ccc(=O)[nH]c1C2 | 0.52% [at 35.3 µM] (inactive) |
